# G9a block: qHTS Assay for Inhibitors of Histone Lysine Methyltransferase G9a; Histone-lysine N-methyltransferase EHMT2 (Homo sapiens), Q96KQ7; G9a H3K9 monomethylation, AlphaScreen, 2 h; Potency, µM (top dose mostly 102 µM), for inactives: top-dose activity, negative = inhibition, most hits filed as inhibitors; 350,000 compounds, 8.8% hits; also: % is scaled to controls: 0 for no effect and ±100 for the full control effect; nearly all actives have a fitted effect of over 75% in size
#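 G9a (20 nM) preincubated 15 min RT with compounds, then 500 nM biotinylated H3K9 peptide and 20 uM SAM added; 2 h RT reaction. Monomethyl-H3K9 product detected by AlphaScreen with anti-H3K9me1 antibody, streptavidin donor and anti-rabbit IgG acceptor beads.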
# GLS inh: qHTS for Inhibitors of Glutaminase (GLS); Glutaminase kidney isoform, mitochondrial (Homo sapiens), O94925; GLS enzymatic activity, qHTS titration; Potency, µM (doses to about 45.5 µM), without a hit: at the top dose activity change, negative = inhibition, actives largely listed as inhibitors; 410,000 compounds, 0.21% hits; AID 624170, 2012; also: % is scaled to controls: 0 for no effect and ±100 for the full control effect
#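 hKGA in 45 mM KH2PO4 pH 8.2, 0.02% Tween-20 with pin-transferred compounds; 1 mM L-glutamine (stock) plus glutamate oxidase/HRP/Amplex Red coupling added. Fluorescence read initially and after 30 min at RT.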
# BAZ2B block: qHTS Assay for Inhibitors of BAZ2B | Bromodomain adjacent to zinc finger domain protein 2B (Homo sapiens), Q9UIF8 | AlphaScreen BAZ2B-H3K14Ac peptide displacement | Potency, µM (doses to about 114 µM), without a hit: at the top dose activity change, negative = inhibition, most hits filed as inhibitors | 360,000 compounds, 4.4% hits; also: % is scaled to controls: 0 for no effect and ±100 for the full control effect; nearly all actives have a fitted effect of over 60% in size
#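 Complex of BAZ2B and biotin-H3K14Ac (50 nM apiece) forms over 30 min at RT, then faces library compounds up to 110 uM for another 30 min; AlphaScreen beads added, 20 min dark incubation, luminescence read.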
# HP1b binding inh: HTS for Inhibitors of HP1-beta Chromodomain Interactions with Methylated Histone Tails. 390,000 compounds, 0.56% hits. Chromobox protein homolog 1 (Homo sapiens), P83916. AID 540317, 2011. AlphaScreen HP1-beta / biotin-H3K9me3 peptide binding. Potency, µM (doses to about 114 µM), without a hit: at the highest dose activity change, negative = inhibition, hits mostly inhibitors; also: nearly all actives have a fitted effect of over 70% in size
#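 AlphaScreen: HP1-beta (50 nM) preformed 30 min with biotin-H3(1-18)K9me3 peptide (50 nM) in PBS pH 7.4, 0.01% Tween-20. Compound added for 30 min at RT, then streptavidin donor/nickel chelate acceptor beads (10 ug/mL) for 30 min.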
# JMJD2A Tudor inh: qHTS Assay for Inhibitors of JMJD2A-Tudor Domain | Lysine-specific demethylase 4A (Homo sapiens), O75164 | 390,000 compounds, 4.4% hits | Potency, µM (titrated, usually from 114 µM), for inactives: top-dose activity change, negative = inhibition, actives largely listed as inhibitors | AlphaScreen JMJD2A-Tudor / H3K4me3 peptide binding; also: % is scaled to controls: 0 for no effect and ±100 for the full control effect; nearly all actives have a fitted effect of over 50% in size
# Target sequence (O75164 whole entry, looked up, the tested form may be a part): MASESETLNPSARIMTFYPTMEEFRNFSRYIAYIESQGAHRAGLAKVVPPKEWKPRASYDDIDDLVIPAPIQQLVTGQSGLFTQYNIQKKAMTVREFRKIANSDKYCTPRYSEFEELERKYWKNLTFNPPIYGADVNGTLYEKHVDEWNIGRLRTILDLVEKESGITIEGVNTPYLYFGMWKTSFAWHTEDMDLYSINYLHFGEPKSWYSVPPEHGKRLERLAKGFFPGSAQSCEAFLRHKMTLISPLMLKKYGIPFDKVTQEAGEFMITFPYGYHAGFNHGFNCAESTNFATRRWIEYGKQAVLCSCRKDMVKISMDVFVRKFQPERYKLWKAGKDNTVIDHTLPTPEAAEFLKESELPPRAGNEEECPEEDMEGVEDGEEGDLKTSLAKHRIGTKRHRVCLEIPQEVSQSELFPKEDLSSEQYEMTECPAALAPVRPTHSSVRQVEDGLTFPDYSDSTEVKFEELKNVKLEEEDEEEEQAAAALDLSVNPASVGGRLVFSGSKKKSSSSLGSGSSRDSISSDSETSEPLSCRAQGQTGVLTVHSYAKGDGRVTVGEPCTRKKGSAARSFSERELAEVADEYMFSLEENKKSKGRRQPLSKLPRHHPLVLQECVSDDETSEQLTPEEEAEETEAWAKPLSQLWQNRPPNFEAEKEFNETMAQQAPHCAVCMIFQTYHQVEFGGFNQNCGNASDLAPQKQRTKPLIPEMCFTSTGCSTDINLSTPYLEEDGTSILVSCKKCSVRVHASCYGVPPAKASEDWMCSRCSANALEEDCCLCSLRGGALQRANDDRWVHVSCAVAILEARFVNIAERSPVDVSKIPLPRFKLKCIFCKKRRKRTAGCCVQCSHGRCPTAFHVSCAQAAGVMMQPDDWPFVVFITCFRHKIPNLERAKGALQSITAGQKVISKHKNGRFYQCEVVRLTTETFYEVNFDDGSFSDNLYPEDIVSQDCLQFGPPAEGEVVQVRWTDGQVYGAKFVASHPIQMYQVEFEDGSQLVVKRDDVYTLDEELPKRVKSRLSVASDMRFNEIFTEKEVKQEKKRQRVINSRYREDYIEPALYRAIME
# An asterisk follows results filed as active; ? = inconclusive; . = no result given; ! = repeats disagree; [ ] = remark or other dose. Most compounds without a hit are left out; they make up all but 10% or so of the library. Calls follow the shape of the dose curve; as a rule, active = well fitted curve in the direction sought with a large enough effect; inconclusive = small, poorly fitted or top-dose-only effect, or another doubt; inactive = no such curve, though single readings can be large; an effect the other way counts as inactive or inconclusive. Potency is read from the fitted curve at half-maximal effect.
SMILES,G9a block,GLS inh,BAZ2B block,HP1b binding inh,JMJD2A Tudor inh
Cc1cc(C)n(CCc2nc3c4ccccc4nc(N4CCN(c5ccccc5)CC4)n3n2)n1,9.2%[59 µM],-14.6%,-0.8%,1.5%,-30.5%
O=C(Nc1ccccc1)Nc1ccc2ocnc2c1,2.2%,20µM*,-14.7%,-2.7%,?
CCOc1ccc(C(C)=O)cc1N1C(=O)C2C(C1=O)C1C=CC2C12CC2 (centres undefined),-9.2%,2.6%,50.1µM*,29.5%,-0.6%
O=C(COC(=O)c1ccc2ncsc2c1)NC(=O)c1ccccc1,?,0.7%,79.4µM*,-8.7%,25.1µM*
C=CCN1C(=O)c2ccccc2C1(O)Cc1ccccc1 (centres undefined),-1.1%,-1.2%,-13.7%,59.2%,-14.4%
CCc1nn2c(=O)cc(COC(=O)c3ccccc3NC(=O)COc3ccccc3C)nc2s1,-5.0%[59 µM],-4.0%,-4.5%,36.9%,-11.6%
CCCc1ccc(C2=Nn3c(nnc3C(C)C)SC2)cc1,8.91µM*,?,-20.5%,?,-35.2%
O=[N+]([O-])c1ccccc1/C=N/N1CCN(c2ccc(Cl)cc2)CC1,17.8µM*,8.3%,14.1µM*,?,?
Cc1ccc2c(C)c(C(=O)N(Cc3ccc(N(C)C)cc3)Cc3ccco3)oc2c1C,11.2µM*,-6.0%,10µM*,-25.0%,17.8µM*
CCS(=O)(=O)c1c(Nc2ccc(F)c(Cl)c2)sc(C(=O)c2ccccc2)c1N,-42.2%[59 µM],13.2%,?,-7.3%,?
O=S(=O)(c1ccccc1)C1CC1(c1ccccc1)c1ccccc1 (centres undefined),.,-1.8%,.,50.4%,3.5%
O=C(CN1CCCc2ccccc21)N/N=C/c1c(O)ccc2ccccc12,39.8µM*,15.0%,-11.8%,?,?
CCC(C)c1ccc(OCCCCN2CCOCC2)cc1 (centres undefined),10µM*,4.6%,50.1µM*,?,35.5µM*
CCn1c(SCC(=O)N2CCOCC2)nc2oc3c(Cl)cc(Cl)cc3c(=O)c2c1=O,39.8µM*,.,?,.,.
OCCNc1nc(-c2cccnc2)nc2ccccc12,6.6%,-4.9%,-19.3%,24.7%,-5.2%
CC1=Nn2c(nnc2-c2ccccn2)SC1,-21.0%[12.7 µM],-2.1%,50.1µM*,32.2%,22.4µM*
COc1ccc(CNC(=O)c2ccc(-c3c(C)noc3C)c3ccoc23)cc1OC,.,-1.1%,.,.,.
CCc1nc2ccc(C(=O)Nc3ccc(NC(C)=O)cc3)cc2nc1CC,-11.2%[59 µM],2.0%,4.8%,2.6%,-14.1%
COc1ccccc1NC(=O)c1ccccc1NS(=O)(=O)c1cccs1,50.1µM*,2.1%,-18.8%,42.3%,-1.4%
N#Cc1ccc(OCC(=O)NN2Cc3ccccc3C2=N)cc1,-39.8%,1.5%,2.2%,15.4%,?
O=C(Nc1nnc(SCC(=O)N2CCCC2)s1)C1CC(=O)N(c2ccc(F)cc2)C1 (centres undefined),20µM*,1.7%,-16.8%,39.2%,-17.4%
CCCCN1CCc2c1nc1ccc(Br)cc1c2N,8.1%[12.7 µM],8.6%,-7.8%,3.3%,-27.6%
O=C(O)c1cc(-c2ccc(-c3c(-c4ccc5c(c4)OCO5)noc3-c3ccsc3)cc2)nc2ccccc12,56.2µM*,3.9%,?,-1.8%,89.1µM*
COC(=O)c1ccc(C2/C(=C(/O)c3ccc(OC)cc3)C(=O)C(=O)N2Cc2ccco2)cc1 (centres undefined),44.7µM*,-0.3%,?,21.6%,?
Cc1cccc(-n2nc3c(c2NC(=O)CCCl)CSC3)c1,18.2%[2.33 µM],10.4%,1.2%,27.7%,-17.7%
SMILES,G9a block,GLS inh,BAZ2B block,HP1b binding inh,JMJD2A Tudor inh
Cc1ccc(CNC(=O)C2CCN(c3nc4ccccc4n(C)c3=O)CC2)cc1,?,-1.4%,-7.8%,13.6%,-10.6%
O=C(CCNC(=O)c1ccc([N+](=O)[O-])cc1)Oc1ccc(F)c(F)c1,.,1.4%,.,33.6%,-18.6%
COc1cc(Cl)c(NC(=O)c2cc3ccccn3n2)c(OC)c1,1.2%[59 µM],-9.9%,-1.5%,20.5%,-16.9%
CCOc1ccccc1NC(=O)c1c(NCc2ccc(C)o2)sc2c1CCCCC2,5.01µM*,-3.6%,-19.2%,-14.4%,?
C=CCNc1oc(Cc2cccc3ccccc23)nc1C#N,50.1µM*,-2.4%,50.1µM*,35.1%,?
COc1ncc2nc(-c3cc(F)cc(F)c3)c(=O)n(CCC#N)c2n1,3.1%[12.7 µM],.,.,.,.
Cc1c(Cl)cccc1NC(=S)Nc1ccc(S(=O)(=O)Nc2ncccn2)cc1,.,26.6%,.,-5.9%,-22.2%
COc1cccc(C2c3c(ncn(-c4ccccc4Br)c3=N)Oc3ccc4ccccc4c32)c1 (centres undefined),.,.,.,.,50.1µM*
CNC(=S)NNc1nc(N2CCOCC2)nc(N2CCOCC2)n1,?,-8.1%,-6.8%,?,25.1µM*
O=C1S/C(=C\C=C\c2ccco2)C(=O)N1c1ccccc1,39.8µM*,-14.4%,39.8µM*,?,10µM*
O=C(CN1C(=O)S/C(=C\c2ccc(F)cc2)C1=O)NCCCn1ccnc1,17.7%,1.9%,?,41.8%,-22.9%
O=C(O)CCN1C(=O)/C(=C\c2cccc(OCC(=O)Nc3ccc(Cl)cc3)c2)SC1=S,?,18.0%,44.7µM*,44.7µM*,-25.0%[11.4 µM]
COc1ccc(-n2c(=O)c3c4c(sc3n(Cc3ccc(F)cc3)c2=O)CCCC4)c(OC)c1,?,0.4%,-25.9%,22.3%,-20.1%
O=C(CSc1cn(CCNC(=O)c2cccc(C(F)(F)F)c2)c2ccccc12)Nc1ccc2c(c1)OCCO2,?,9.6%,-30.1%,26.8%,-24.3%
CCn1nnc(NC(=O)CSc2ccc(Cl)cc2)n1,70.8µM*,?,?,-15.5%,?
NC(=S)c1ccc[n+]([C@@H]2O[C@@H](COP(=O)([O-])OP(=O)(O)OC[C@H]3O[C@@H](n4cnc5c(N)ncnc54)[C@H](OP(=O)(O)O)[C@@H]3O)C(O)C2O)c1 (some centres undefined),7.94µM*,.,.,.,.
Cc1ccc(NC(=O)CN2CCN(Cc3ccccc3)CC2)c(Br)c1,?,-4.4%,7.1%[0.457 µM],?,7.08µM*
CC(=O)Nc1ccc(NC(=O)CSc2ccc3nnc(-c4cccnc4)n3n2)cc1,31.6µM*,-2.5%,-9.3%,35.9%,-14.5%

# Source: PubChem BioAssay (National Center for Advancing Translational Sciences (NCATS))
